Methyltransferases: Primary Screen for Target Class Profiling of Small Molecule Inhibitors of Methyltransferases; actives 3.9% (n = 25,000); purified enzyme, MTase-Glo SAH luminescence; stronger effect = lower value; calls only at 40 µM; call rule not given here
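Each enzyme was reacted with SAM and its substrate, with compounds tested once at 40 uM; SAH formed was read by MTase-Glo luminescence.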
Each line names hits and unclear results; the compound was inactive in the other large screens. Shown is part of a subset that was picked to be rich in hits.

Cc1cc(C)c(S(=O)(=O)n2cc(C)cc2C)c(C)c1	Methyltransferases active
CC1CCC(NC(=O)Cn2c(=O)oc3cc(S(=O)(=O)NC4CCCC4)ccc32)CC1 (stereo not drawn)	none
COc1ccc(C(=O)Cn2nc3n(C(C)C)c(=O)c4ccc(C(=O)NC5CCCCC5)cc4n3c2=O)cc1	none
CC1(C(=O)NC2CCCCC2)Cn2c(cc3occc32)C(=O)N1Cc1ccccc1Br (stereo not drawn)	none
O=C(CCCc1nnc2n3nc(-c4ccccc4)nc3c3ccccc3n12)N1CCN(Cc2ccccc2)CC1	none
COc1ccc(CCN2C(=O)c3cc4ccccc4n3CC2(C)C(=O)NC2CCCCC2)cc1OC (stereo not drawn)	none
Cc1cc2c(cc3n2CC(C)(C(=O)NC2CCCCC2)N(CC(C)c2ccccc2)C3=O)o1 (stereo not drawn)	none
O=C(Nc1cc2cc[nH]c2cn1)c1ccccc1	Methyltransferases active
CCN1CCN(Cc2ccc(-c3cc4c(N[C@H](C)c5ccccc5)ncnc4[nH]3)cc2)CC1	Methyltransferases active
COc1cccc(CN2C(=O)c3cc4sccc4n3CC2(C)C(=O)NC2CCCCCC2)c1 (stereo not drawn)	none
O=C(CCc1nnc2n(Cc3ccc(Cl)cc3)c(=O)c3ccccc3n12)NCCCN1CCOCC1	none
CCCn1c(=O)c2ccc(C(=O)NC(C)C)cc2n2c(SCC(=O)NC(C)(C)C)nnc12	none
CC1CCCC2OC2C(=O)c2c(O)cc(O)cc2CC(=O)O1 (stereo not drawn)	none
CC(=O)O[C@@H]1[C@@H](OC(=O)/C=C/c2ccccc2)[C@@H](OC(C)=O)[C@H](O[C@H]2[C@@H]3C=CO[C@@H](O[C@@H]4O[C@H](CO)[C@@H](O)[C@H](O)[C@H]4O)[C@@H]3[C@@]3(CO)O[C@@H]23)O[C@H]1C	none
O=C(O)Cc1ccc(O)c(O)c1	Methyltransferases active
COc1cc(C(=O)O)ccc1OC1OC(CO)C(O)C(O)C1O (stereo not drawn)	none
Cc1ccsc1CCNC(=O)Cn1c(=O)oc2cc(S(=O)(=O)N3CCCC3)ccc21	Methyltransferases active
COc1cc(Nc2nc3c(s2)CCCC3c2ccccc2)ccc1-n1cnc(C)c1 (stereo not drawn)	none
O=C(Nc1ccc(C(F)(F)F)cn1)N1CCN(c2ncccc2C(F)(F)F)CC1	Methyltransferases active
CC(C)C(=O)OC[C@H]1O[C@H](O[C@H]2O[C@H](CO)[C@@H](O)[C@H](O)[C@H]2O)[C@H](O)[C@@H](O)[C@@H]1O	none
COc1ccc(-c2cc3c(=O)n(CCNC(=O)c4ccsc4)ccn3n2)cc1	none
CC(=O)N1CCN(C(=O)Cc2ccc(Nc3ncc(F)c(Nc4ccc(C(=O)Nc5ccccc5Cl)cc4)n3)cc2)CC1	none
COc1cccc(CN2C(=O)c3cc4sccc4n3CC2(C)C(=O)NC2CCC(C)CC2)c1OC (stereo not drawn)	none
COc1ccc(C(=O)N[C@@H]2CN(C(=O)Nc3cccc(C(F)(F)F)c3)CCC[C@H]2O)cc1	none
Cn1c(=O)c2ccc(C(=O)NC3CCCCC3)cc2n2c(=O)n(CC(=O)c3ccccc3)nc12	none
COc1ccc(CCN2C(=O)c3cc4occc4n3CC2(C)C(=O)NC2CCCCC2)c(OC)c1 (stereo not drawn)	none
NC(=O)COc1cccc(CN2CCN(c3ccc(F)cc3F)CC2)c1	none
CCCCN1C(=O)c2cc3ccccc3n2CC1(C)C(=O)NC1CCCCCC1 (stereo not drawn)	none
CCn1c(=O)[nH]c2ccc3c(c21)C(=O)c1ccccc1C3=O	none
CC1CCC(NC(=O)CCCc2nnc3n4nc(-c5ccccc5)nc4c4ccccc4n23)CC1 (stereo not drawn)	none
CSc1ccc(CCNC(=O)Cn2ccc3cc(S(=O)(=O)N4CCCCC4)ccc32)cc1	none
CC1CCCC(NC(=O)C2(C)Cn3c(nc4ccccc43)C(=O)N2Cc2ccco2)C1C (stereo not drawn)	none
CCc1cc2c(cc3n2CC(C)(C(=O)NC2CCCCCC2)N(Cc2ccc(F)cc2)C3=O)s1 (stereo not drawn)	none
C[C@H](Cc1ccc(O)c(O)c1)[C@@H](C)Cc1ccc(O)c(O)c1	Methyltransferases active
CC(C)n1cc(-c2ccc(Oc3ccccc3)cc2)c2c(N)ncnc21	Methyltransferases active
CCOC(=O)c1cc2n(n1)CC(C)(C(=O)NCc1ccc(Cl)cc1)N(Cc1cccc(C)c1)C2=O (stereo not drawn)	none
CCOC(=O)C1CCN(C(=O)c2ccc3nccn3c2)CC1	none
COc1ccc(CN2C(=O)c3cc4ccccc4n3CC2(C)C(=O)NC2CCCCCC2)cc1 (stereo not drawn)	none
CC1CCC(NC(=O)C2(C)Cn3c(cc4sccc43)C(=O)N2Cc2ccccn2)CC1 (stereo not drawn)	none
CCc1ccc(NS(=O)(=O)c2cc3[nH]c(=O)[nH]c3cc2C)cc1	none
O=C(CCc1nnc2n(CCc3ccccc3)c(=O)c3ccccc3n12)NCc1cccnc1	none
COc1cccc(Cn2nc3n(CC(C)C)c(=O)c4ccc(C(=O)NCC(C)C)cc4n3c2=O)c1	none
COc1ccc(NC(=O)Cn2nc3n(Cc4ccc(C)cc4)c(=O)c4ccccc4n3c2=O)cc1	none
Cn1c(=O)c2ccc(C(=O)NC3CCCC3)cc2n2c(=O)n(CC(=O)NC3CCCC3)nc12	none
CC(C)n1c(=O)c2ccc(C(=O)NC3CCCCC3)cc2n2c(=O)n(Cc3ccc(Cl)cc3)nc12	none
CCc1ccc(CNC(=O)c2ncn3c2C(=O)N(C2CC2)C(C)(C(=O)NCc2cccc(C)c2)C3)cc1 (stereo not drawn)	none
Cc1ccccc1NS(=O)(=O)c1cc2[nH]c(=O)[nH]c2cc1C	none
CCOc1ccc(CN2C(=O)c3c(C(=O)OC)ncn3CC2(C)C(=O)NC2CCCCCC2)cc1 (stereo not drawn)	none
CSc1cccc(N2C(=O)c3ccc(-c4ccco4)n3CC2(C)C(=O)NC2CCCC2)c1 (stereo not drawn)	none
COc1cccc(CSc2nnc3n(CCc4ccccc4)c(=O)c4ccccc4n23)c1	none
C=CCn1c(=O)c2ccc(C(=O)NC(C)CC)cc2n2c(=O)n(CC(=O)Nc3ccccc3F)nc12 (stereo not drawn)	none
CC1(C)CC[C@]2(C(=O)O)CC[C@]3(C)C(=CCC4[C@@]5(C)C[C@@H](O)[C@H](O)[C@@](C)(CO)C5CC[C@]43C)C2C1 (stereo partly drawn)	none
COc1ccc2cc3n(c2c1)CC(C)(C(=O)NC1CCCCCC1)N(CC1CCCO1)C3=O (stereo not drawn)	none
O=C1OCC2(CCN(Cc3c[nH]c4ccccc34)C2)N1Cc1ccccc1 (stereo not drawn)	none
COc1cccc(-n2nc(C(=O)O)cc2-c2ccc(C3CCCCC3)c(Cl)c2)c1	Methyltransferases active
CCCCN(CC)CCN1C(=O)c2cc3sc(CC)cc3n2CC1(C)C(=O)NC1CCCCC1 (stereo not drawn)	none
CCCn1c(=O)c2ccccc2n2c(SCC(=O)NCc3ccc(C)cc3)nnc12	none
CC(=O)O[C@H]1[C@@H](O)[C@H](O[C@H]2[C@@H]3C=CO[C@@H](O[C@H]4O[C@@H](CO)[C@H](O)[C@@H](O)[C@@H]4O)[C@@H]3[C@@]3(CO)O[C@@H]23)O[C@@H](C)[C@@H]1OC(=O)/C=C/c1ccccc1	none
Cn1c(=O)c2ccc(C(=O)NC3CCCCC3)cc2n2c(SCc3c(F)cccc3Cl)nnc12	none
CCOC(=O)c1cc2n(n1)CC(C)(C(=O)NC1CCCC1)N(c1ccc(Cl)cc1C)C2=O (stereo not drawn)	none
CCCCNc1ncc(-c2ccc(CN3CCOCC3)cn2)c(NC2CCC(O)CC2)n1 (stereo not drawn)	none
Cc1cc2c(cc3n2CC(C)(C(=O)NC2CCCCCCC2)N(CCN(C)C2CCCCC2)C3=O)o1 (stereo not drawn)	none
CC1CCCCCCCc2cc(O)cc(O)c2C(=O)O1 (stereo not drawn)	Methyltransferases active
CC(=O)NC1CCN(Cc2cn(-c3ccc(C)cc3)nc2-c2cccc(C)c2)C1 (stereo not drawn)	none
CCCN1C(=O)c2c(C(=O)NCc3ccc(C)o3)ncn2CC1(C)C(=O)NCCC(C)C (stereo not drawn)	none

High-throughput results from PubChem BioAssay.
